Laboratory results from PubChem BioAssay (NCATS).
Inconclusive results are not listed. Activity calls are given as the source filed them. Calls come from the whole dose curve; as a rule, active = well fitted curve in the direction sought with a large enough effect; inconclusive = small, poorly fitted or top-dose-only effect, or another doubt; inactive = no such curve, though single readings can be large; an effect the other way counts as inactive or inconclusive.

What was measured:
[1] = target: Rap guanine nucleotide exchange factor 3 (Homo sapiens) (UniProt O95398); assay: Confirmatory qHTS for antagonist of cAMP-regulated guanine nucleotide exchange factor 3 (EPAC1) (AID 1645880); details: EPAC1 Rap1B-BODIPY-GDP exchange, fluorescence; activity, negative = inhibition: at 115 µM (top of the series);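 note: plate controls were DMSO only for no effect and full effect of the ATA control for full effect; nearly all actives have a fitted effect of over 55% in size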
Summary of the method: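 Released BODIPY-GDP fluoresces less than Rap1-bound BODIPY-GDP; the signal is followed at 480/540 nm at 5-min intervals over 30 min, after 5 min at room temperature. Reactions contain 100 nM EPAC1, 250 nM RAP1B-BODIPY-GDP and 50 uM GDP; results are normalized to ATA and DMSO.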

[2] = target: Rap guanine nucleotide exchange factor 4 (Homo sapiens) (UniProt Q8WZA2); assay: Confirmatory qHTS for agonist of cAMP-regulated guanine nucleotide exchange factor 4 (EPAC2) (AID 1645884); details: EPAC2 GEF activity, Rap1B-BODIPY-GDP fluorescence; series mostly up to 154 µM;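 note: nucleotide exchange releases bodipy-GDP from Rap1 and this lowers its fluorescence; nearly all actives have a fitted effect of over 65% in size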; note: potency is the fitted concentration of half-maximal effect; for activation: % is set by controls: 0 for no effect and ±100 for the full control effect
[3] = target: Rap guanine nucleotide exchange factor 4 (Homo sapiens) (UniProt Q8WZA2); assay: Confirmatory qHTS for antagonist of cAMP-regulated guanine nucleotide exchange factor 4 (EPAC2) (AID 1645885); details: EPAC2 Rap1B-BODIPY-GDP exchange fluorescence, biochemical; series mostly up to 12.7 µM; note: nearly all actives have a fitted effect of over 25% in size; note: potency is the fitted concentration of half-maximal effect; for activity change, negative = inhibition: % is set by controls: 0 for no effect and ±100 for the full control effect
[4] = target: Rap guanine nucleotide exchange factor 3 (Homo sapiens) (UniProt O95398); assay: Counterscreen qHTS for antagonist of cAMP-regulated guanine nucleotide exchange factor 3 (EPAC1) (AID 1645888); details: Rap1B-BODIPY-GDP nucleotide exchange, fluorescence; series mostly up to 154 µM; note: % of control where 0% means no effect
Summary of the method: (§1)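 Measured: fluorescence of BODIPY-GDP bound to Rap1B, which falls as exchange proceeds. Conditions include 50 uM competing GDP, 5 and 30 min reads, and a later cAMP challenge for antagonist detection.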

[5] = target: Rap guanine nucleotide exchange factor 3 (Homo sapiens) (UniProt O95398); assay: Counterscreen qHTS for agonist of cAMP-regulated guanine nucleotide exchange factor 3 (EPAC1) (AID 1645889); details: EPAC1 Rap1B-BODIPY-GDP exchange, fluorescence; series mostly up to 154 µM; note: nearly all actives have a fitted effect of over 40% in size; note: potency is the fitted concentration of half-maximal effect; for activation: % of control where 0% means no effect
Summary of the method: as §1

Sequence of Rap guanine nucleotide exchange factor 3 (Homo sapiens) (O95398 whole entry, looked up): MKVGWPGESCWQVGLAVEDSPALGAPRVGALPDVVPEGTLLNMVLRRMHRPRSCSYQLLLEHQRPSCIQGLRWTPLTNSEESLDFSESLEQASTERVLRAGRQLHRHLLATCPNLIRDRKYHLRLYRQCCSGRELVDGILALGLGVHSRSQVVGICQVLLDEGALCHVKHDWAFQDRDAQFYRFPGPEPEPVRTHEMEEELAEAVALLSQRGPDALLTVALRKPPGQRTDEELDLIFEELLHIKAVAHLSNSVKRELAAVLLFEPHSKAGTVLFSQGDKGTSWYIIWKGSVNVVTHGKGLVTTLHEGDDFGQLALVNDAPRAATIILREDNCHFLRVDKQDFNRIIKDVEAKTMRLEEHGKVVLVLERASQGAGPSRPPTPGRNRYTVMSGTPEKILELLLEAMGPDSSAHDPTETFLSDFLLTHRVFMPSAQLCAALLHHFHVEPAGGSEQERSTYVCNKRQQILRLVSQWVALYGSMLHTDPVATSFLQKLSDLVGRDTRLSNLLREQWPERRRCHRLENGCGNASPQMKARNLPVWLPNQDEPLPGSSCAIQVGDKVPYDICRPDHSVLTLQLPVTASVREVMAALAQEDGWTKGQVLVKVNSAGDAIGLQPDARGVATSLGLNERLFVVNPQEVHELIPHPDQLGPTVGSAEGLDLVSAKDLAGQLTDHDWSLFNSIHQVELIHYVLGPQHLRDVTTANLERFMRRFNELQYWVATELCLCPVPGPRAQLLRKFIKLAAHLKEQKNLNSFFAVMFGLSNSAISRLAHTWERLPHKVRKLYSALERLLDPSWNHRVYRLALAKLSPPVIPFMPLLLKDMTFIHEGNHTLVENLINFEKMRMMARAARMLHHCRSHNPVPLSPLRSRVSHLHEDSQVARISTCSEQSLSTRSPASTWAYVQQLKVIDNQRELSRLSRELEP
Sequence of Rap guanine nucleotide exchange factor 4 (Homo sapiens) (Q8WZA2 whole entry, looked up): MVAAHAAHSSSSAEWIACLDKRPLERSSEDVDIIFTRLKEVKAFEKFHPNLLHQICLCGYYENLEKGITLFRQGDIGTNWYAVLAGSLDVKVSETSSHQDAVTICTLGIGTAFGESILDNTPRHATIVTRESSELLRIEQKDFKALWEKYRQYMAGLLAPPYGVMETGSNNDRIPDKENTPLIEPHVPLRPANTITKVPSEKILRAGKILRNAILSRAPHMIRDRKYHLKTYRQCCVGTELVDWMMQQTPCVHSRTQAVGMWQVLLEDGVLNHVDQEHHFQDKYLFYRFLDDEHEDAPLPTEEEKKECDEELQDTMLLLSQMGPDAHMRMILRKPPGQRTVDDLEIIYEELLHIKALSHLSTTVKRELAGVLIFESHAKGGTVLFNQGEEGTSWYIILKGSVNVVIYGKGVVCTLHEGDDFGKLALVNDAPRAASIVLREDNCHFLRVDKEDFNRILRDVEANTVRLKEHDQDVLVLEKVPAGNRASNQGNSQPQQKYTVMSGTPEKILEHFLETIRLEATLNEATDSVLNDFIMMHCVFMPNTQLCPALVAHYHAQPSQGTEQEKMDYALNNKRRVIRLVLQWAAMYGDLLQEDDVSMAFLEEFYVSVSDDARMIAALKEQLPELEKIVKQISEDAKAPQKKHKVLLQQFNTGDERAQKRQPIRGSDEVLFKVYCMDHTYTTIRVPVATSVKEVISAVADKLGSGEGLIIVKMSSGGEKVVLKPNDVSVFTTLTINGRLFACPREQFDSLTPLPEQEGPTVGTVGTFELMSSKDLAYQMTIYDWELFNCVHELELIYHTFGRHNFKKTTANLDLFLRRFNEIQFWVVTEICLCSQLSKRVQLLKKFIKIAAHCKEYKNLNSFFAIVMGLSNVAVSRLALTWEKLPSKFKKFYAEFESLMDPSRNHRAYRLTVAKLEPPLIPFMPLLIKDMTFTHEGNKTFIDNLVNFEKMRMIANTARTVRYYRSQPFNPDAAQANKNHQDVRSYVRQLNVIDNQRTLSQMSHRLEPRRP

CCOC(=O)C1=C(C)N=c2s/c(=C\c3cccn3C)c(=O)n2C1c1cccc(OC)c1OC (centres undefined)
inactive: Potency [1] | activation [2] 19.2% [at 17.1 µM, percent relative to cAMP agonist control] | Potency [3] | activity change, negative = inhibition [4] -4.43% [at 30.8 µM]

N=C1SC(c2ccccc2)C(=O)N1c1ncc(Cc2ccccc2Cl)s1 (centres undefined)
inactive: Potency [1] | Potency [2] | Potency [3] | Potency [4]

O=C(NN=Cc1c(O)ccc2ccccc12)c1ccncc1
inactive: Potency [1] | activation [2] 6.24% [at 17.1 µM, percent relative to cAMP agonist control] | Potency [3] | activity change, negative = inhibition [4] 4.58% [at 30.8 µM]

COc1ccc(C(=O)/C=C/c2ccc(N(C)C)cc2)c(OC)c1
inactive: Potency [1] | Potency [2] | Potency [3] | Potency [4]

O=C1c2cccc3c(N4CCCCC4)ccc(c23)C(=O)N1c1ccccc1O
inactive: Potency [1] | activation [2] 13.2% [at 17.1 µM, percent relative to cAMP agonist control] | Potency [3] | activity change, negative = inhibition [4] -4.8% [at 30.8 µM]

CNC(=O)N(C1=NCC(C)(C)S1)c1ccc(F)c(Cl)c1
inactive: Potency [1] | Potency [2] | Potency [3] | Potency [4]

O=S(=O)(NCC(c1ccco1)N1CCc2ccccc21)c1ccccc1 (centres undefined)
inactive: Potency [1] | activation [2] 5.38% [at 17.1 µM, percent relative to cAMP agonist control] | Potency [3] | activity change, negative = inhibition [4] -0.643% [at 30.8 µM]

CCOc1ccc(NC(=O)/C(C#N)=C/c2ccc(N3CCCC3)c(C)c2)cc1
inactive: Potency [1] | activation [2] 3.1% [at 17.1 µM, percent relative to cAMP agonist control] | Potency [3] | activity change, negative = inhibition [4] 15.4% [at 30.8 µM]

COC(=O)c1c(C)c2c(C)cc3ccccn3c-2c1C(=O)OC
inactive: Potency [1] | activation [2] 10.6% [at 17.1 µM, percent relative to cAMP agonist control] | Potency [3] | activity change, negative = inhibition [4] 9.53% [at 30.8 µM]

COc1ccc(OC)c(/C=C/c2nc3ccccc3[nH]c2=O)c1
inactive: Potency [1] | Potency [4]
active: Potency [2] 100 µM | Potency [3] 75.7 µM

CC1CCN(c2ccc3c(c2)S(=O)(=O)c2cccc(C(=O)NCc4cccc(F)c4)c2C3=O)CC1
active: Potency [2] 112 µM
inactive: Potency [1] | Potency [3] | Potency [4]

Nc1c(C(=O)C2CC2)sc2nc(-c3cccs3)cc(C(F)(F)F)c12
active: Potency [2] 100 µM | Potency [3] 75.7 µM
inactive: Potency [1] | Potency [4]

Nc1ccccc1Oc1ccc2ccccc2c1
inactive: Potency [1] | Potency [2] | Potency [3] | Potency [4]

Cc1ccc2nc(/C(C#N)=C\c3ccc(N4CCOCC4)o3)[nH]c2c1
inactive: Potency [1] | activation [2] 11.1% [at 17.1 µM, percent relative to cAMP agonist control] | Potency [3] | activity change, negative = inhibition [4] 15.8% [at 30.8 µM]

COc1ccc(OC)c(/C=C2\SC(=S)N(Cc3cccnc3)C2=O)c1
inactive: Potency [1] | activation [2] 3.3% [at 17.1 µM, percent relative to cAMP agonist control] | Potency [3] | activity change, negative = inhibition [4] -3.11% [at 30.8 µM]

COC(=O)CC(NC(=S)NC(=O)c1ccccc1)c1ccc(Br)cc1 (centres undefined)
inactive: Potency [1] | Potency [2] | Potency [3] | Potency [4]

O=C(NCc1ccco1)c1ccc(Cn2c(=S)[nH]c3ccccc3c2=O)cc1
inactive: Potency [1] | Potency [2] | Potency [4]
active: Potency [3] 0.953 µM

COC(=O)c1ccccc1C(=O)c1cccc2ccccc12
inactive: Potency [1] | Potency [2] | Potency [3] | Potency [4]

O=c1[nH]c2ccccc2nc1/C=C(\O)c1cccs1
inactive: Potency [1] | activation [2] 1.73% [at 17.1 µM, percent relative to cAMP agonist control] | Potency [3] | activity change, negative = inhibition [4] -7.08% [at 30.8 µM]

CCOC(=O)N1CCc2c(sc3c2c(=O)n(-c2ccc(F)cc2)c(=O)n3CC(=O)c2ccc(Cl)cc2)C1
inactive: Potency [1] | Potency [2] | Potency [3] | Potency [4]

Cc1cccc(-n2c(N)c(-c3nc4ccccc4n3C)c3nc4ccccc4nc32)c1
inactive: Potency [1] | activation [2] 17.4% [at 17.1 µM, percent relative to cAMP agonist control] | Potency [3] | activity change, negative = inhibition [4] -16.7% [at 30.8 µM]

Cc1cccc(NCc2cccc3ccccc23)n1
inactive: Potency [1] | activation [2] 4.47% [at 17.1 µM, percent relative to cAMP agonist control] | Potency [3] | activity change, negative = inhibition [4] -11.4% [at 30.8 µM]

COC(=O)c1cc2sc(Cl)cc2n1Cc1cc(C)ccc1C
inactive: Potency [1] | Potency [2] | Potency [3] | Potency [4]

COC(=O)c1ccc2nc(-c3ccccc3)c(Cc3cccc(F)c3)n2c1
inactive: Potency [1] | activation [2] 4.96% [at 17.1 µM, percent relative to cAMP agonist control] | Potency [3] | activity change, negative = inhibition [4] 10% [at 30.8 µM]

CCOc1ccc(CCN2C(=O)C(=O)N([C@@H](CC(C)C)CN3CCC[C@@H]3CN3C(=O)C(=O)NC[C@@H]3Cc3ccccc3)C[C@@H]2CC(C)C)cc1
active: Potency [3] 0.0953 µM
inactive: Potency [1] | Potency [2] | Potency [4]

CCOC(=O)C1CCCN(c2c(C(=O)c3ccccc3)cnc3ccc(OC)cc23)C1 (centres undefined)
inactive: Potency [1] | activation [2] 6.11% [at 17.1 µM, percent relative to cAMP agonist control] | Potency [3] | activity change, negative = inhibition [4] 19.5% [at 30.8 µM]

Cc1cccc(-c2nc3nc(C)cc(NCc4ccccc4Cl)n3n2)c1
inactive: Potency [1] | Potency [2] | Potency [3] | Potency [4]

Cc1cccc(C(C)C)c1-n1nnnc1-c1ccccc1
inactive: Potency [1] | activation [2] 6.22% [at 17.1 µM, percent relative to cAMP agonist control] | activity change, negative = inhibition [4] -11.8% [at 30.8 µM]
active: Potency [3] 3.01 µM

COc1cccc(-n2c(SCC(=O)Nc3ccc(F)cc3F)nc3c([nH]c4ccccc43)c2=O)c1
inactive: Potency [1] | Potency [2] | Potency [3] | Potency [4]

CC(OC(=O)/C(C#N)=C/c1ccc(N(C)C)cc1)C(=O)N(C)Cc1ccccc1 (centres undefined)
inactive: Potency [1] | activation [2] 3.68% [at 17.1 µM, percent relative to cAMP agonist control] | Potency [3] | activity change, negative = inhibition [4] -0.358% [at 30.8 µM]

COC(=O)C1=CC(C(=O)c2cccs2)=NN(c2ccc(OC)cc2)C1C(=O)OC (centres undefined)
inactive: Potency [1] | activation [2] 9.11% [at 17.1 µM, percent relative to cAMP agonist control] | Potency [3] | activity change, negative = inhibition [4] -26% [at 30.8 µM]

CC(NC(=O)/C(C#N)=C/c1ccc(N2CCOCC2)cc1)c1ccccc1 (centres undefined)
active: Potency [2] 112 µM
inactive: Potency [1] | Potency [3] | Potency [4]

COc1ccc(Cl)cc1NC(=O)CN(C)C(C)C(=O)NC(=O)NC1CCCCC1 (centres undefined)
inactive: Potency [1] | Potency [2] | Potency [3] | Potency [4]

CN(C)c1ccc(/C=C(\C#N)C(=O)c2ccccc2)cc1
inactive: Potency [1] | activation [2] 17.4% [at 17.1 µM, percent relative to cAMP agonist control] | Potency [3] | activity change, negative = inhibition [4] 15.5% [at 30.8 µM]

O=S1(=O)NC(c2ccccc2)CC(CC2CCCCC2)O1 (centres undefined)
inactive: Potency [1] | activation [2] 26.6% [at 17.1 µM, percent relative to cAMP agonist control] | Potency [3] | activity change, negative = inhibition [4] -0.437% [at 30.8 µM]

CCN(CC)c1ccc2cc(C(N)=O)c(=N)oc2c1
inactive: Potency [1] | activation [2] 2.03% [at 17.1 µM, percent relative to cAMP agonist control] | Potency [3] | activity change, negative = inhibition [4] -1.22% [at 30.8 µM]

CCc1cccc(CC)c1N1C(=O)C2=C(SCCCS2)C1=O
active: Potency [2] 112 µM
inactive: Potency [1] | Potency [3] | Potency [4]

Cc1ccc(NC(=O)c2sc3nc(-c4cc5ccccc5oc4=O)[nH]c(=O)c3c2C)c(C)c1
inactive: Potency [1] | Potency [2] | Potency [3] | Potency [4]

COc1ccccc1C(=O)NNC(=O)CCCN1C(=O)/C(=C/c2cccs2)SC1=S
inactive: Potency [1] | activation [2] 1.7% [at 17.1 µM, percent relative to cAMP agonist control] | Potency [3] | activity change, negative = inhibition [4] 10.7% [at 30.8 µM]

N=C1/C(=C/c2coc3ccccc3c2=O)C(=O)N=C2SC(c3ccco3)=NN12
inactive: Potency [1] | Potency [2] | Potency [3] | Potency [4]
active: Potency [5] 39.8 µM

COc1ccc(-c2ncccc2OC(=O)C23CC4CC(CC(C4)C2)C3)cc1OC
inactive: Potency [1] | activation [2] 1.83% [at 17.1 µM, percent relative to cAMP agonist control] | Potency [3] | activity change, negative = inhibition [4] -6.96% [at 30.8 µM]

COc1ccc(-c2nc(N/N=C(\C)c3ccc(O)cc3)c3ccccc3n2)cc1
inactive: Potency [1] | activation [2] -0.683% [at 17.1 µM, percent relative to cAMP agonist control] | Potency [3] | activity change, negative = inhibition [4] 8.99% [at 30.8 µM] | activation [5] 22.7% [at 30.8 µM]

CC(=O)NC(c1cccc(F)c1)c1nc(-c2ccccc2)cs1 (centres undefined)
inactive: Potency [1] | activation [2] 10% [at 17.1 µM, percent relative to cAMP agonist control] | Potency [3] | activity change, negative = inhibition [4] -20.8% [at 30.8 µM] | activation [5] 45.7% [at 30.8 µM]

CC(=O)Nc1sc2c(c1-c1nc3ccccc3s1)CN(C(C)C)CC2
inactive: Potency [1] | activation [2] 18.6% [at 17.1 µM, percent relative to cAMP agonist control] | Potency [3] | activity change, negative = inhibition [4] 28.4% [at 30.8 µM]
active: Potency [5] 10 µM

CCN(C(=O)CN1CCN(c2ccccc2O)CC1)c1c(N)n(Cc2ccccc2)c(=O)[nH]c1=O
inactive: Potency [1] | Potency [2] | Potency [3] | Potency [4]

C(=C(c1ccccc1)c1ccccc1)c1ccccn1
inactive: Potency [1] | Potency [2] | Potency [4] | Potency [5]
active: Potency [3] 84.9 µM

Cc1ccccc1-n1c(O)c(/C=C/C=Nc2ccccc2)c(=O)[nH]c1=O
active: Potency [2] 112 µM | Potency [5] 39.8 µM
inactive: Potency [1] | Potency [3] | Potency [4]

O=C(Cc1nc2ccccc2[nH]c1=O)c1ccccc1
inactive: Potency [1] | Potency [3] | Potency [4] | Potency [5]
active: Potency [2] 100 µM
